Screens from PubChem.
Many of the other results were omitted from the sample, so hits are more common in it than they were.
nsP2pro primary – Primary qHTS for inhibitors of NSP2Pro chikungunya virus (CHIKV). Polyprotein P1234 (Chikungunya virus (strain S27-African prototype)), Q8JUX6. FRET peptide cleavage, nsP2pro, fluorescence 1 h. Potency, µM (doses to about 24.9 µM), for inactives: at the top dose activity change, negative = inhibition, most hits filed as inhibitors. 1.1% of 31,000 active. AID 1964107, 2024; also: nearly all actives have a fitted effect of over 60% in size
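Recombinant nsP2pro (150 nM) was preincubated with compound 15 min at room temperature in 10 mM Tris-HCl pH 8.0, 0.01% Tween 20. Peptide 2 FRET substrate (2.5 uM) was then added and fluorescence read after 1 h. Seven-point series, up to 25 uM.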
nsP2 cell sec – Secondary cell base assay for inhibitors of NSP2Pro Chikungunya virus (CHIKV); shares compounds with nsP2pro primary; Potency, µM (highest dose often 51.1 µM), for inactives: at the top dose activity change, negative = inhibition, usual class: inhibitors; cell-based CHIKV nsP2 protease reporter assay; 10% of 450 active; also: nearly all actives have a fitted effect of over 70% in size
Target sequence (Q8JUX6 220-798 limits assumed): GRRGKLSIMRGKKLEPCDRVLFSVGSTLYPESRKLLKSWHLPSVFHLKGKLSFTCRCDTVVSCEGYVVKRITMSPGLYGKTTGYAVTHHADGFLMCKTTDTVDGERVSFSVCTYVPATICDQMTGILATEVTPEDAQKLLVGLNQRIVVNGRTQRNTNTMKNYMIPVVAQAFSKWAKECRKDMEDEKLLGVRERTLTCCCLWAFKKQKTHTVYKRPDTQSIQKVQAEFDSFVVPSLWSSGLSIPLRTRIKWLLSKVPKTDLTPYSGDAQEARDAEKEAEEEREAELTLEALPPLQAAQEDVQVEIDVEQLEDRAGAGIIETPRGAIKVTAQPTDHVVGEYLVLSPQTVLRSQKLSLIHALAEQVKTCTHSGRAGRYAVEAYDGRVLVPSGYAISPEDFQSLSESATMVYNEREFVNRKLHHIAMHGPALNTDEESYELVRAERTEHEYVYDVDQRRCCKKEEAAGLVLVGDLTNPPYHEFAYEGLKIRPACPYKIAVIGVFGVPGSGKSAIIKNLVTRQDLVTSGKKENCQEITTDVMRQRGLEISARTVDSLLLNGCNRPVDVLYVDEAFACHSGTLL
CHIKV NSP2 FL – Selectivity profile for inhibitors of NSP2Pro chikungunya virus (CHIKV): Full length NSP2 enzyme counterscreen (CHIKV-NSP2); 39% of 410 active; Full-length CHIKV NSP2 protease enzymatic counterscreen; shares compounds with nsP2pro primary; AID 1964101, 2024; Potency, µM (top dose mostly 50.7 µM), without a hit: at the top dose activity change, negative = inhibition, most hits filed as inhibitors; also: nearly all actives have a fitted effect of over 65% in size
Furin counter – Selectivity profile for inhibitors of NSP2Pro chikungunya virus (CHIKV): Human furin counterscreen | shares compounds with nsP2pro primary | Recombinant human furin enzymatic counterscreen, fluorogenic substrate | Potency, µM (series often up to 50.6 µM), for inactives: at the highest dose activity change, negative = inhibition, hits mostly inhibitors | 6% of 410 active
NS23 peptide cs – Selectivity profile for inhibitors of NSP2Pro chikungunya virus (CHIKV): Endogenous NS2/3 peptide Counterscreen. Potency, µM (titrated, usually from 51 µM), for inactives: top-dose activity change, negative = inhibition, hits mostly inhibitors. shares compounds with nsP2pro primary. 34% of 410 active. Purified CHIKV nsP2 protease, endogenous NS2/3 peptide cleavage; also: nearly all actives have a fitted effect of over 55% in size
Papain cs – Selectivity profile for inhibitors of NSP2Pro chikungunya virus (CHIKV): Papain Counterscreen. shares compounds with nsP2pro primary. purified papain protease activity, enzymatic inhibition. Potency, µM (series often up to 51 µM), inactives show at the top dose activity change, negative = inhibition, actives largely listed as inhibitors. 5% of 410 active
nsP2pro confirm – Confirmatory qHTS for inhibitors of NSP2Pro chikungunya virus (CHIKV) | shares compounds with nsP2pro primary | CHIKV nsP2 protease enzymatic activity, qHTS | Potency, µM (series often up to 25.5 µM), for the others: top-dose activity change, negative = inhibition, most hits filed as inhibitors | 43% of 410 active | AID 1964105, 2024; also: nearly all actives have a fitted effect of over 75% in size
HCV NS3 counter – Selectivity profile for inhibitors of NSP2Pro chikungunya virus (CHIKV): NS34A-HCV Counterscreen | shares compounds with nsP2pro primary | HCV NS3/4A protease biochemical counterscreen | Potency, µM (doses to about 50.9 µM), hits mostly inhibitors | 20% of 410 active | AID 1964106, 2024; also: nearly all actives have a fitted effect of over 55% in size
The depositor's hits bear a star; i = inactive; ? = inconclusive; ! = not confirmed by another sample; [ ] = another dose, or the depositor's remark. Calls follow the shape of the full dose curve. % is scaled to controls: 0 for no effect and ±100 for the full control effect; potency is read from the fitted curve at half-maximal effect.

SMILES	nsP2pro primary	others
Cc1c(C(=O)Nc2ccc(N3C[C@@H](C)O[C@@H](C)C3)nc2)cccc1-c1ccc(OC(F)(F)F)cc1	?	nsP2 cell sec=-13.1%;CHIKV NSP2 FL=8.1%;Furin counter=-8.5%;NS23 peptide cs=10.2%;Papain cs=-9.7%;nsP2pro confirm=-3.8%;HCV NS3 counter=i
Cc1ccc(CNC(=O)c2ccc(Cn3c(SCc4ccc(F)cc4)nc4cccnc43)cc2)o1	?	nsP2 cell sec=-15.6%
CC(C)(C)OC(=O)NCCOCCOCCOCCn1ncc2c1CCCC2NC(=O)c1ccccn1 (centres undefined)	i
Cc1ccc(S(=O)(=O)Nc2cnccc2C(=O)Nc2nc(C3CCC3)cs2)cc1	i
CS(=O)(=O)c1ncc(N(Cc2ccccc2)Cc2ccco2)c(C(=O)Nc2cccc(C(F)(F)F)c2)n1	-4.8%
COc1ccccc1OC1(C(=O)O)CCN(Cc2ccc(-c3ccn[nH]3)o2)CC1	1µM*	nsP2 cell sec=?;CHIKV NSP2 FL=?;Furin counter=-8.0%;NS23 peptide cs=0.3%;Papain cs=-2.7%;nsP2pro confirm=-23.4%;HCV NS3 counter=i
COC(=O)c1ccc(Cn2ncc3c4sc(C)cc4n(C)c3c2=O)cc1	-9.6%
CN1CCOC[C@H]2CCN(C(=O)c3cccc4[nH]ccc34)C[C@H]21	-34.4%
O=C(NC1CCN(c2cc(-c3cccs3)[nH]n2)C1)c1cccnc1 (centres undefined)	-12.4%
CC(=O)Nc1ccc(S(=O)(=O)Nc2cccc3cccnc23)cc1	i
O=C(NCC1CCCCCC1)C1CCN(Cc2ccccc2-c2cccnc2)CC1	i
O=C(c1ccco1)n1nc(-c2ccccc2)nc1NCc1ccc(Cl)cc1	-14.4%
CC1(C)CCCC2(C)C(CO)C(CO)=CCC12 (centres undefined)	10.9%
CCn1cc(-c2ccc(F)cc2)cc1C(=O)O	16.6%
O=C1Nc2ccccc2CN(C/C=C/c2ccccc2)C12CCNC2 (centres undefined)	-8.2%
CCC1Oc2ccc(NC(=O)c3ccccc3OC(C)=O)cc2CN(Cc2ccccc2F)C1=O (centres undefined)	1.6%
CCNC(=O)c1ccc(-c2ccc3ncnc(NCc4nccs4)c3c2)o1	-6.4%
O=C(O)c1cc(N=Nc2ccc(O)c(C(=O)O)c2)ccc1O	-17.7%
CCOc1ccccc1NC(=O)Cn1c(=O)n(Cc2ccco2)c(=O)c2cccnc21	-8.3%
OCc1ccc(-c2ccc3ncnc(NCCc4cnc[nH]4)c3c2)o1	1.12µM*	nsP2 cell sec=20.6µM*;CHIKV NSP2 FL=1.7%;Furin counter=-6.4%;NS23 peptide cs=1.8%;Papain cs=6.7%;nsP2pro confirm=82.2%;HCV NS3 counter=10.3µM*
CCOc1ccc(CC2NC(=O)CCSSCC(C(=O)N3CCCC3C(=O)NC(CCCN)C(=O)NCC(N)=O)NC(=O)C(CC(N)=O)NC(=O)C(C(C)O)NC(=O)C(C(C)CC)NC2=O)cc1 (centres undefined)	36.2%
CC(=O)Nc1sc2c(c1-c1ccc(C)cc1)CCNC2	-2.1%
COC(=O)N1CCCCC12Cc1ccccc1NC2=O (centres undefined)	-3.6%[39.2 µM]
O=C(CCl)Nc1ccc(S(=O)(=O)c2ccc(NC(=O)CCl)cc2)cc1	2.4%
Cc1noc([C@@H]2CN(C(=O)c3cc(C4CC4)[nH]n3)C[C@H]2C(N)=O)n1	-13.7%
O=C(C(NS(=O)(=O)c1ccc2[nH]c(=O)ccc2c1)c1cccc(C(F)(F)F)c1)N(Cc1ccco1)Cc1cccs1 (centres undefined)	7.94µM*	nsP2 cell sec=142.1%;CHIKV NSP2 FL=?;Furin counter=-0.6%;NS23 peptide cs=-21.5%;Papain cs=-19.2%;nsP2pro confirm=-19.8%;HCV NS3 counter=i
COCC1CN(Cc2ccc(OC)cc2)CC12CCNCC2 (centres undefined)	1.9%
